Measured values from PubChem BioAssay (NCATS).
Records with an inconclusive call do not appear. Values without a mark were called inactive. Calls come from the whole dose curve; as a rule, active = well fitted inhibition curve with a large enough effect; inconclusive = small, poorly fitted or top-dose-only effect, or effect the other way; inactive = flat fitted curve, though single readings scatter.

What follows are compounds tested against ATP-dependent 6-phosphofructokinase (Trypanosoma brucei brucei) (UniProt O15648) (assay: qHTS Assay to Find Inhibitors of T. brucei phosphofructokinase: hit validation (AID 492961;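 note: luminescence reports ADP formed as PFK phosphorylates fructose-6-phosphate with ATP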)). Conditions: T. brucei PFK, ADP-Glo luminescence; series mostly up to 51.4 µM; activity change, negative = inhibition: at the top concentration.
Procedure, shortened: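 Reaction: 0.1 M triethanolamine pH 8.0, 5 mM MgCl2, F6P 0.5 mM, ATP 0.1 mM, PFK 1.25 nM, 45 min RT. Read-out: ADP-Glo luminescence. Analysis: concentration-response fits, classed by r2 and efficacy.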
% is set by controls: 0 for no effect and ±100 for the full control effect.

Sequence of ATP-dependent 6-phosphofructokinase (Trypanosoma brucei brucei) (O15648 whole entry, looked up): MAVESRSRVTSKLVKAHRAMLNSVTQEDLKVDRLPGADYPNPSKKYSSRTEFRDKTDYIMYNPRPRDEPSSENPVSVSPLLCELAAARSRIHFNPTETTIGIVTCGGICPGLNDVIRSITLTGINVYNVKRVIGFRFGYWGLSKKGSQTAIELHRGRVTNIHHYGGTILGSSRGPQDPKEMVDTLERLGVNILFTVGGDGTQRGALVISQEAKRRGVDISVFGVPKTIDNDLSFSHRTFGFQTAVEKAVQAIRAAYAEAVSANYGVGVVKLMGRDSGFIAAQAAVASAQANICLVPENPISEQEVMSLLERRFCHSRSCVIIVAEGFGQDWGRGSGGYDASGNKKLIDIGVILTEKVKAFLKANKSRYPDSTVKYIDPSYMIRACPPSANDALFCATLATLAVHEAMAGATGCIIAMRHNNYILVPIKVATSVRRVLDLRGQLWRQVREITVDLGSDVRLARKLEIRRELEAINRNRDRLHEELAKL

First: CCCCC
Second: CCCC(CCC)C(=O)OC1C[C@H]2CC[C@@H](C1)[N+]2(C)C (stereo not given in full)
The “activity change, negative = inhibition” value of the first is higher: 9.73% for the first, -3.92% for the second.

Going from `O=C(O[C@H]1CN2CCC1CC2)N1CCc2ccccc2[C@@H]1c1ccccc1` to `CC(C)(Oc1ccc(C2CCCc3ccccc32)cc1)C(=O)O` (stereo not given), the “activity change, negative = inhibition” value falls from 1.35% to 0%.

First: CCCCCCCCCCCCCCCCOCCOCCOCCOCCOCCOCCOCCOCCOCCOCCOCCOCCOCCOCCOCCOCCOCCOCCOCCOCCO
Second: O=C(CCCCCCCCCCCCC1CCCC1)Nc1ccc(S(=O)(=O)c2ccc(NC(=O)CCCCCCCCCCCCC3CCCC3)cc2)cc1
The “activity change, negative = inhibition” value of the first is higher: 6.99% for the first, -19.9% for the second.

First: O=C1[O][Bi][O]c2ccccc21
Second: Cc1ccccn1
The “activity change, negative = inhibition” value of the first is lower: -13.6% for the first, 6.94% for the second.

First: C[C@H](N)C(=O)N[C@@H](C)P(=O)(O)O
Second: NCC(O)CC(=O)O (stereo not given)
The “activity change, negative = inhibition” value of the first is lower: -0.703% for the first, -0.586% for the second.

Going from `O=C1CCC(=O)N1CO` to `Nc1nc(=O)n([C@@H]2CS[C@H](CO)O2)cc1F`, the “activity change, negative = inhibition” value rises from 1.05% to 22.4%.

Compared with `FC(F)OC(Cl)C(F)(F)F` (stereo not given), `COC(=O)[C@@H](N)CS` is higher in “activity change, negative = inhibition” value: 0% for the first, 2.57% for the second.

Compared with `Nc1ncnc2c1ncn2CCOCP(=O)(O)O`, `Nc1ncnc2c1ncn2[C@H]1CC[C@@H](CO)O1` is lower in “activity change, negative = inhibition” value: -2.02% for the first, -4.31% for the second.

Compared with `COc1ccc(C[C@H](C)NC[C@@H](O)c2ccc(O)c(NC=O)c2)cc1`, `COc1ccc2nc(NC(=O)Nc3ccccc3)sc2c1` is lower in “activity change, negative = inhibition” value: -0.559% for the first, -7.32% for the second.

Compared with `CC1C(=O)CC2C3(C)CCC2(C(C)C(=O)O)C(=O)C13` (stereo not given), `C[C@]12CC[C@@H]3c4ccc(OC(=O)c5ccccc5)cc4CC[C@H]3[C@@H]1CC[C@@H]2O` is lower in “activity change, negative = inhibition” value: 0% for the first, -3.9% for the second.

First: CN1c2c(nc(N)[nH]c2=O)NCC1CNc1ccc(C(=O)NC(CCC(=O)O)C(=O)O)cc1 (stereo not given)
Second: CC(=O)Nc1ccc(NC(=S)NC(=O)c2ccc(C(C)(C)C)cc2)cc1
The “activity change, negative = inhibition” value of the first is lower: -11.2% for the first, -8.57% for the second.

Compared with `Cc1ncc(COP(=O)(O)O)c(CN)c1O`, `CC(C)[C@H](N)C(=O)OCC(CO)OCn1cnc2c(=O)[nH]c(N)nc21` (stereo not given in full) is lower in “activity change, negative = inhibition” value: 20.5% for the first, -1.92% for the second.

Going from `OC[C@H]1O[C@@](CO)(O[C@H]2O[C@H](CO)[C@@H](O)[C@H](O)[C@H]2O)[C@@H](O)[C@@H]1O` to `CCCCC[C@H](O)/C=C/[C@H]1[C@H](O)CC(=O)[C@@H]1C/C=C\CCCC(=O)O`, the “activity change, negative = inhibition” value rises from -5.18% to 1.27%.

Compared with `O=C(O)CC/C=C\CC[C@@H]1[C@@H](N2CCCCC2)[C@@H](O)C[C@@H]1OCc1ccc(-c2ccccc2)cc1`, `O=C(O)Cc1nn(Cc2ccc(Br)cc2F)c(=O)c2ccccc12` is lower in “activity change, negative = inhibition” value: 0% for the first, -11.2% for the second.

First: CCOc1ccc(NC(=S)Nc2ccc(OCC)cc2)cc1
Second: CC(C)Cc1ccc([C@@H](C)C(=O)NS(C)(=O)=O)cc1
The “activity change, negative = inhibition” value of the first is lower: -6.78% for the first, -1.81% for the second.

First: CNC(=O)[C@H](Cc1c[nH]c2ccccc12)NC(=O)[C@@H](CC(=O)NO)CC(C)C
Second: CC(C)(C)CC(C)(C)c1cc(Cc2cc(C(C)(C)CC(C)(C)C)cc(-n3nc4ccccc4n3)c2O)c(O)c(-n2nc3ccccc3n2)c1
The “activity change, negative = inhibition” value of the first is lower: -6.96% for the first, -4.25% for the second.

First: CC/C=C\C/C=C\C/C=C\C/C=C\C/C=C\CCCC(=O)O
Second: O=C(O)[C@H]1CN(C/C=C/P(=O)(O)O)CCN1
The “activity change, negative = inhibition” value of the first is higher: 0.532% for the first, -2.35% for the second.

`O=S(=O)(O)CCCS(=O)(=O)O` was tested, and the “activity change, negative = inhibition” value was -0.758%.
